This passage reports growth results from PubChem BioAssay (NCI).

“And” between values parts separate entries of the source, which are not always exact repeats. Equal entries are not always repeated. The panel holds about 83,000 compounds, 20% with a hit somewhere; the sample as a whole holds those more often.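 Testing used 96-well plates and a 48-hour single-concentration exposure. Example: -40 means 40% of the starting cells died.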 The source made the active and inactive calls.

This assay has as its system NCI-H226 lung. As to the kind of experiment: NCI-60 one-dose screen, 48 h (100 = growth as untreated, 0 = no growth, -100 = all killed). The conditions noted are these: 10 µM unless noted. As for the experimental part:
Growth inhibition of the NCI-H226 human Non-Small Cell Lung tumor cell line is measured as a screen for anti-cancer activity. Cells are grown in 96 well plates and exposed to the test compound for 48 hours. Compounds are tested at a single concentration, which is 10^-5 M for most compounds. The reported endpoint is percent growth (GI% or GIPRCNT), where numbers from 0 - 100% represent growth inhibition, and numbers from -100% - 0 represent cell death. For example, a value of 40 represents 60% growth inhibition. A value of 0 means no net growth occurred over the course of the experiment. A value of -40 indicates 40% of cells at the beginning of the experiment died by the end of the experiment. A value of -100 means all cells are dead at the end of the experiment.
NCI-60 Human Tumor Cell Lines Screen was performed using the standard one-dose NCI protocol, which is described in more detail at https://dtp.cancer.gov/discovery_development/nci-60/default.htm.
Compounds with GIPRCNT values below 10 were considered active. Activity score was based on GIPRCNT using the following formula: […]
Score is 0 for GIPRCNT values of 100 or above, 50 for GIPRCNT values of 0, and 100 for GIPRCNT values of -100.
As to `CN1C(=O)/C(=C\C(=O)c2cc3ccccc3oc2=O)c2ccccc21`, the growth is 75.4% (inactive). For the molecule `COc1ccc(-c2cc(C(=O)N=Nc3c(O)[nH]c4ccc(Cl)cc34)c3ccccc3n2)cc1OC`, the growth was 89.5% (inactive). `O=C(Nc1ccc(Br)cc1)Nc1ccc(-c2ccc3c(c2)NC(=O)/C3=C\c2ccc[nH]2)cc1`: the growth is 66.2% (inactive). For the molecule `O=C(Nc1ccc(Cl)c(C(F)(F)F)c1)N1CCN(c2cc(-c3cn(-c4ccccc4)nc3-c3cccc(O)c3)ccn2)CC1`, the growth was -16.2% (active). With `Cc1ccccc1Nc1nnc(-c2c[nH]c3ccccc23)o1`, the growth was 43.9% (inactive).

Regarding `CC1=C(C)C(=O)C(N2CCSCC2)=CC1=O`, the growth was 88.7% (inactive). For the molecule `CCCCNC(=S)Nc1ccc(OCc2nc3ccc(Cl)cc3[nH]2)cc1`, the growth is 58.4% (inactive).

For the molecule `CC1(C)CC(=O)C2=C(C1)OC(N)=C(c1nc3ccccc3[nH]1)C2c1ccc(Cl)cc1` (stereo not given), the growth is 65.7% (inactive) and 123% (inactive). In the case of `O=CNc1cccc(-n2cnc3cc(-c4ccc(O)cc4)ccc32)c1`, the growth was -0.208% (active). Take `Cc1ccc(C(=O)Nc2cccc(C(=O)NC(=S)Nc3ccc(S(N)(=O)=O)cc3)c2)cc1`: the growth is 67.5% (inactive).

`COc1cc(/C=C/C(=O)c2ccc(S(=O)(=O)NCCNc3nc(N(C)C)nc(N4CCOCC4)n3)cc2)cc(OC)c1OC`: the growth was 11.5% (inactive). Take `Nc1nnc(-c2cncc(Br)c2)c(-c2c[nH]c3ccc(Br)cc23)n1`: the growth was 76.5% (inactive). The same measure for `COc1ccc(OC)c(Cn2cc(C#N)c(N)c2C(=O)c2ccc(Br)cc2)c1`: 64.9% (inactive); for `Cc1ccc(C(=O)Nc2cc(-n3ccnc3)cc(C(F)(F)F)c2)cc1-n1cc(-c2cnc3cccnn23)nn1`: 89.9% (inactive). In the case of `Cc1ccc(C2CC(c3ccc(NC(=S)Nc4ccccc4)cc3)=NN2c2ccc(S(N)(=O)=O)cc2)cc1` (stereo not given), the growth was -7.72% (active). In the case of `COc1ccc2[nH]cc(-c3cc(N)n4nc(-c5c[nH]c6ccccc56)cc4n3)c2c1`, the growth is 74.5% (inactive). Consider `COc1cc(/C=N/NC(=O)c2ccc(OCc3nc4ccc(C)cc4[nH]3)cc2)cc(OC)c1OC`, for which the growth was 43% (inactive). In the case of `Nc1cc(-c2c[nH]c3ccc(Cl)cc23)nc2cc(-c3c[nH]c4ccccc34)nn12`, the growth is 35.5% (inactive). On to `COc1cc(CNC(=O)C[C@H](C)CCC=C(C)C)ccc1OCc1cn(-c2ccc(Br)cc2)nn1`, for which the growth was 70.2% (inactive). As to `O=C(c1ccc(Cl)cc1)C1[C@H](c2ccccc2Cl)[C@@H](c2ccccc2)NC12C(=O)Nc1ccc(Br)cc12` (stereo not given in full), the growth was -89.1% (active).

For `COc1ccc(CCC2NCCc3c(Br)c4c(c(OC)c32)OCO4)cc1` (stereo not given), the growth is 25.5% (inactive). Take `COc1ccc2[nH]cc(-c3cc4nc(-c5cn(C)c6ncccc56)cc(N)n4n3)c2c1`: the growth was 92.6% (inactive). As for `Nc1nn2c(-c3cc4ccccc4oc3=O)ccnc2c1N=Nc1ccccc1`, the growth was 35.1% (inactive). For `CCCSc1nnc(-c2sc3nc4ccccc4n3c2C)o1`, the growth is 106% (inactive). In the case of `CC(=O)Nc1cccc(-n2c(COc3ccc(Br)cc3)nc3ccccc32)c1`, the growth was 76.2% (inactive) and 107% (inactive). As for `O=c1c(-c2nc(-c3ccccc3)c(-c3ccccc3)[nH]2)coc2ccc(F)cc12`, the growth is 65.1% (inactive). The same measure for `O=C1Nc2cc(-c3ccc(NS(=O)(=O)c4ccc(C(F)(F)F)cc4)cc3)ccc2/C1=C/c1ccc[nH]1`: 49.7% (inactive); for `N#Cc1c(-c2ccc(F)cc2)nc(SCc2ccc(F)cc2)nc1N1CCNCC1`: 76.9% (inactive); for `CN(C)CCOc1ccc(C(=O)C2[C@H](c3ccc(Cl)cc3)[C@@H](c3ccccc3)NC23C(=O)Nc2ccc(Cl)cc23)cc1` (stereo not given in full): -82.3% (active). The figure for `COc1ccc(NC2=C(I)C(=O)C(C)=C(C)C2=O)cc1` is 78.1% (inactive); for `CCN1CCN(Cc2ccc(C(=O)Nc3cccc(Nc4ccc5c(OC)cccc5n4)c3)cc2C(F)(F)F)CC1` it is -85.8% (active); for `O=C(CSc1nc2ccccc2c(=O)[nH]1)NNC(=O)c1ccccc1Cl` it is 111% (inactive). Take `NS(=O)(=O)c1cccc(Nc2nc(SCC(=O)c3ccc(F)cc3)nc3ccccc23)c1`: the growth is 15.3% (inactive). The same measure for `COc1ccc2[nH]c(O)c(N=Nc3nc(-c4ccccc4)cs3)c2c1`: 11.2% (inactive); for `O=C(Nc1ccc(S(=O)(=O)N2CCCCC2)cc1)C(Cl)Cl`: 127% (inactive).

For the molecule `O=C(NNC(=S)NC(=O)c1ccccc1)c1ccc(OCc2nc3ccc(Cl)cc3[nH]2)cc1`, the growth was -43.9% (active). With `O=C(N/N=C/c1ccc(Br)o1)c1[nH]c2ccc(Br)cc2c1-c1ccccc1`, the growth is -42.6% (active). As to `COc1cc(CNC(=O)[C@]23CCC(C)(C)CC2C2=CCC4[C@@]5(C)CCC(OC(C)=O)C(C)(C)C5CC[C@@]4(C)[C@]2(C)CC3)ccc1OCc1cn(-c2ccc(Cl)cc2Cl)nn1` (stereo not given in full), the growth is 94.8% (inactive). As for `Nc1ccc(-c2ccc3ncnc(N4CCc5cc(F)c(Cl)cc54)c3c2)cn1`, the growth is 18.4% (inactive).

As to `O=C1Nc2ccccc2/C1=C\c1ccc(OCC(=O)c2ccc(Br)cc2)cc1`, the growth was 71.6% (inactive).
